Compound activity deposited in PubChem BioAssay by National Center for Advancing Translational Sciences (NCATS).
In the library only some 19% were active in any assay of this set; here they are far more common.
SW480 rereplic: inducers of DNA re-replication in SW480 colon cancer cells; actives 1.8% (n = 340,000); SW480 DNA re-replication, Hoechst DNA content imaging, 48 h; Potency, µM (top dose mostly 46.1 µM), for inactives: top-dose re-replication activation, actives largely listed as activators; also: potency is read from the fitted curve at half-maximal effect; % of control where 0% means no effect; nearly all actives have a fitted effect of over 55% in size
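Compounds, transferred as 23 nL by pin tool, were incubated with cells for 48 hr; DNA content per nucleus was then quantified by Hoechst staining and fluorescence plate imaging.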
Chronic BCR inh: blocks chronic active B-cell receptor signaling; ABC-DLBCL IkBa-CBG/CBR reporter, luminescence ratio, 4 h; Potency, µM (doses to about 46.1 µM), for inactives: at the highest dose activity change, negative = inhibition, hits mostly inhibitors; actives 0.05% (n = 340,000); AID 493014; active = well fitted inhibition curve with a large enough effect in the signal ratio, with a control signal flat, not every such curve was filed as active; inconclusive = small, poorly fitted or top-dose-only effect, or effect the other way, or a change in a side signal; the % refers to the signal ratio;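 also: potency is read from the fitted curve at half-maximal effect; plate controls were basal doxycycline-induced cells for no effect and cells given 10 µM MG132 for full effect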
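TMD8 ABC-DLBCL cells carrying doxycycline-inducible green luciferase fused to IkappaBalpha plus unfused red luciferase were exposed to compounds (up to 46 uM) for 4 hrs at 37C. Activity came from the overlap-corrected green/red luminescence ratio.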
TDP1 cell CPT: DT40-hTDP1 cell growth loss with CPT; chicken DT40 Tdp1-/-;hTDP1 cells + 20 nM CPT, ATP luminescence, 48 h; Potency, µM (highest dose often 46.2 µM), without a hit: top-dose activity change, negative = growth inhibition, most hits filed as inhibitors; actives 12% (n = 420,000); also: potency is read from the fitted curve at half-maximal effect; % is scaled to controls: 0 for no effect and ±100 for the full control effect; nearly all actives have a fitted effect of over 55% in size
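Chicken DT40 Tdp1-/- cells stably complemented with human TDP1 were seeded at 400 cells/well in medium containing 20 nM camptothecin, exposed to pin-transferred compounds, and grown at 37 °C for at least 48 hr. Viability was read as ATP luminescence.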
MCF10A rerep: inducers of DNA re-replication in MCF 10A breast cells | Potency, µM (doses to about 46.1 µM), for inactives: at the highest dose activity, positive = re-replication, hits mostly activators | MCF 10A DNA re-replication, Hoechst nuclear intensity, 48 h | actives 2.9% (n = 350,000); also: potency is read from the fitted curve at half-maximal effect; % of control where 0% means no effect; nearly all actives have a fitted effect of over 50% in size
DT40 TDP1 no CPT: qHTS for Inhibitors of human tyrosyl-DNA phosphodiesterase 1 (TDP1): qHTS in cells in absence of CPT; DT40 Tdp1-/- hTDP1 cells, no CPT, ATP luminescence, 48 h; Potency, µM (doses to about 46.2 µM), inactives show at the highest dose activity change, negative = growth inhibition, hits mostly inhibitors; actives 15% (n = 420,000); also: potency is read from the fitted curve at half-maximal effect; % is scaled to controls: 0 for no effect and ±100 for the full control effect; nearly all actives have a fitted effect of over 55% in size
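Growth kinetics read by CellTiter-Glo luminescence after ≥48 hr at 37 °C. Cells: DT40 Tdp1-/- stably carrying human TDP1, 400 per well, compound exposure in the absence of CPT (DMSO vehicle).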
IL-1B inflam inh: inhibitors of inflammasome signaling (IL-1 beta secretion). AID 743279. THP-1 LPS/ATP IL-1B secretion, AlphaLISA, 16 h; active compounds read low. actives 4.7% (n = 360,000). activity change, % at 57.5 µM; in the data active = activity change below about -50%; inconclusive = mostly about -30% to -49%; also: % is scaled to controls: 0 for no effect and ±100 for the full control effect
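Secreted IL-1B measured by AlphaLISA bead assay after 16 h compound exposure of THP-1 cells; compounds (final up to 57.5 uM) added 1 h before LPS (250 ng/mL) and ATP (1.25 mM) stimulation; lower signal means less secretion.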
An asterisk follows results filed as active; ? = inconclusive; . = no result given; [ ] = another dose, or the depositor's remark. Unless noted, calls follow the shape of the dose curve; as a rule, active = well fitted curve in the direction sought with a large enough effect; inconclusive = small, poorly fitted or top-dose-only effect, or another doubt; inactive = no such curve, though single readings can be large; an effect the other way counts as inactive or inconclusive.

SMILES	SW480 rereplic	Chronic BCR inh	TDP1 cell CPT	MCF10A rerep	DT40 TDP1 no CPT	IL-1B inflam inh
CCNc1nc(NCC)nc(N(C#N)CCOc2ccccc2)n1	-0.9%	?	?	1.4%	-5.5%	-6.2
COCCCn1cnnc1SC(C)C(=O)Nc1ccc(S(=O)(=O)N2CCOCC2)cc1 (stereo not drawn)	5.5%	6.5%	1.5%	-7.6%	3.4%	1.7
COc1ccc(Cc2c(-c3ccc(F)cc3)nc3ccc(Br)cn23)c(C)c1	.	.	-29.1%	.	?	-1.2
O=C(/C=C/c1cccnc1)c1ccc([N+](=O)[O-])cc1	?	3.0%	-29.8%	?	?	-20.7
COC(=O)C1CCCCN1Cc1ccc2c(c1)CN(C(=O)c1cc(C)nc3cc(F)ccc13)CCO2 (stereo not drawn)	.	.	11.4%[9.04 µM]	.	?	.
O=C(Nc1ccc(Cl)c(Cl)c1)c1ccc(Cl)c(Cl)c1	0.0%	?	?	0.3%	5.8µM*	-6.1
Cc1ccccc1NC(=O)Cc1nc(COC(=O)c2ccc(O)cc2O)cs1	-1.0%	?	?	0.2%	?	0.0
Cc1cc(C)cc(NC(=S)Nc2ccc3cn[nH]c3c2)c1	-0.5%	?	-23.3%	-2.9%	?	-53.1*
COc1ccc(C(=O)c2ccc(N(C)C)cc2)c2ccccc12	-3.4%	?	1.03µM*	-3.1%	1.46µM*	55.2
Cc1cc(C(=O)COc2ccccc2Cl)c(C)n1-c1ccc2c(c1)OCO2	?	-0.9%	?	?	6.51µM*	-9.8
CC1(C(=O)Nc2cnc3ccccc3c2)CCN1C(=O)CC(c1ccccc1)c1ccccc1 (stereo not drawn)	.	.	?	.	16.4µM*	-5.8
COCCCn1c(=O)c2sccc2n(Cc2cccc(F)c2)c1=O	-132.7%	-13.6%	-19.9%	-1.1%	-15.4%	3.3
Cc1ccc2c(c1)cc(CN(Cc1ccc3c(c1)OCO3)C(=O)c1ccccc1)c1nnnn12	2.1%	7.2%	?	3.8%	20.6µM*	-26.4
O.O=C([O-])CC([S-])C(=O)[O-].[Au+].[Na+].[Na+] (stereo not drawn)	.	.	-21.5%	.	0.1%	.
CN(C)CCNc1c(N)c(=O)oc2ccccc12	7.1%	-22.5%	?	1.3%	?	19.4
Nc1ccc2c(c1)OC1(CCCC1)O2	?	?	-7.9%	?	-28.7%	-0.3
COc1ccc(CCN2C(=O)CSC2c2ccc(F)cc2)cc1 (stereo not drawn)	-9.4%	-5.5%	?	6.2%	-21.2%	10.8
O=c1c(S(=O)(=O)c2ccccc2)cn(Cc2cccc(F)c2)c2cc(N3CCOCC3)c(F)cc12	.	.	?	.	23.1µM*	.
CC(C)C(=O)N1CCN(c2ccc([N+](=O)[O-])c(NC(C)c3ccccc3)c2)CC1 (stereo not drawn)	-0.3%	-10.3%	?	?	16.4µM*	-63.8*
CCNC(=O)/C(C#N)=C/c1c(N2CCN(c3ccccc3)CC2)nc2c(C)cccn2c1=O	-1.2%	2.0%	?	0.1%	?	7.4
CCN(C(=O)COC(=O)/C=C/c1ccco1)C1CCCCC1	-4.9%	5.1%	1.0%	-1.9%	-15.2%	-8.1
COCCn1ccc2c(OCC(=O)NCc3ccc(C)cc3)cccc2c1=O	-5.5%	?	-5.2%	-0.6%	0.2%	-7.5
COCCn1c(SCC(=O)c2c(C)[nH]c3ccccc23)nc2cc(C(=O)NC(C)C)ccc2c1=O	.	.	11.6µM*	.	16.4µM*	.
Cc1ccc(S(=O)(=O)N[C@@H](Cc2ccccc2)C(=O)CCl)cc1	?	?	2.59µM*	2.31µM*	5.17µM*	-106.8*
CCOc1ccc(C(=O)CCC(=O)Nc2ccc(C)c(S(=O)(=O)N3CCCCC3)c2)cc1	?	-11.6%	-14.9%	11.1%	16.4µM*	-8.5
SMILES	SW480 rereplic	Chronic BCR inh	TDP1 cell CPT	MCF10A rerep	DT40 TDP1 no CPT	IL-1B inflam inh
CC(OC(=O)c1nc(Cl)ccc1Cl)C(=O)Nc1ccc2c(c1)OCCO2 (stereo not drawn)	-37.0%	-13.8%	-3.1%	1.64µM*	-21.1%	24.5
O=S(=O)(NCCCCCCc1ccccc1)c1cccc2c(Cl)cccc12	.	.	21.1µM*	.	?	.
CC(C)=CCC[C@H](C)C[C@@H]1CC2=C(C(=O)OC(C)(C)O2)[C@@H](c2ccc(F)cc2)O1	.	.	?	.	16.4µM*	0.0
O=C(c1cccn2c(=O)c3ccc(Cl)cc3nc12)N1CCN(Cc2ccc3c(c2)OCO3)CC1	16.4µM*	0.3%	?	16.4µM*	18.4µM*	-25.8
CN1C(=O)c2ccc(N3CCCC3)cc2C1=O	-3.3%	-0.6%	?	-1.1%	?	4.2
COC(=O)C1=C(C)NC(=O)C1(NC(=O)c1cc(OC)c(OC)c(OC)c1)C(F)(F)F (stereo not drawn)	.	.	-0.4%	.	4.3%	.
CCC(CO)Oc1cc(NC(=O)c2ccc(OC)cc2)c2ncn(C(C)C)c2c1 (stereo not drawn)	0.5%	-1.1%	18.4µM*	-10.3%	?	-17.7
COc1ccc(CCNc2nc(C)c(C(C)=O)s2)cc1OC	-23.6%	1.2%	?	-10.3%	?	0.0
COc1cc2ccccc2cc1C(=O)Nc1ccc(N2CCN(C(=O)C(C)C)CC2)cc1	-2.0%	-0.6%	16.4µM*	-13.2%	10.3µM*	1.7
CCOC(=O)C1CCN(C(=O)c2ccccc2)c2scc(-c3ccccc3)c2C1=O (stereo not drawn)	.	.	?	.	?	-15.2
Cc1ccc(-n2nc3c(c2NC(=O)C(C)C)CS(=O)(=O)C3)c(C)c1	?	-0.3%	-5.8%	0.1%	-12.3%	-5.3
O=C(Nc1ccc(-c2nc3ccccc3[nH]2)cc1)c1ccco1	0.2%	?	14.6µM*	6.5%	14.6µM*	-14.7
O=C(O)c1csc(N/N=C/c2ccc(Br)cc2)n1	5.2%	?	4.6%	-15.1%	0.8%	-1.0
COc1ccccc1N1CCN(C(CNC(=O)C(=O)NCc2ccc(F)cc2)c2cccnc2)CC1 (stereo not drawn)	.	.	8.2µM*	.	5.8µM*	.
CC(NC(=O)c1ccc(F)cc1)c1ccc2c(c1)CCCC2 (stereo not drawn)	-0.4%	8.1%	20.6µM*	-3.9%	13µM*	-3.8
C/C(=N/NC(=O)CN1CCN(Cc2ccccc2Cl)CC1)c1ccncc1	-1.0%	-13.1%	?	1.0%	-20.1%	-0.2
Cc1cc(OCC(=O)Nc2cc(S(=O)(=O)N3CCOCC3)ccc2N2CCCC2)ccc1C(C)C	2.3%	-6.1%	11.6µM*	10.6%	8.2µM*	?
CSc1ncccc1C(=O)Nc1cccc(S(=O)(=O)N2CCCCC2)c1	-3.6%	-3.3%	?	1.7%	14.6µM*	10.5
COc1cc(C)c(CN2CCN(C(C)C(=O)NC(C)c3ccccc3)CC2)cc1OC (stereo not drawn)	-4.9%	3.7%	-8.8%	6.9%	-25.2%	20.3
